Among the data in PubChem BioAssay AID1847 (The Scripps Research Institute Molecular Screening Center, 2009) are inhibition values, retold here.

Each structure is given as a SMILES string. Values joined by “and” are separate entries in the source; they are usually repeats but may differ in a detail not shown here. Equal values may be shown once. Among all 2,300 compounds or so, about 1,100 (48%) were called active. So high a share suggests a set chosen from earlier hits. Only a sample is shown. Unmarked numbers belong to inactive results.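 How the source made its calls: active means inhibition above the mean inhibition of all tested sample wells plus 3 SD (cut at about 10% in these data); inactive means the rest.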

In this experiment the target is Luciferin 4-monooxygenase (Photinus pyralis) (UniProt P08659). Description: native FLuc enzyme inhibition – biochemical, luminescence, triplicate, artefact control for HSP90 inhibitor project, confirmation (AID 1847).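 Further: 0% = DMSO with luciferase and 100% = wells lacking luciferase.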 The following applies: purified native firefly luciferase, at 5.9 µM, stronger effect = higher value.
Luciferin 4-monooxygenase (Photinus pyralis), sequence (P08659 whole entry, looked up): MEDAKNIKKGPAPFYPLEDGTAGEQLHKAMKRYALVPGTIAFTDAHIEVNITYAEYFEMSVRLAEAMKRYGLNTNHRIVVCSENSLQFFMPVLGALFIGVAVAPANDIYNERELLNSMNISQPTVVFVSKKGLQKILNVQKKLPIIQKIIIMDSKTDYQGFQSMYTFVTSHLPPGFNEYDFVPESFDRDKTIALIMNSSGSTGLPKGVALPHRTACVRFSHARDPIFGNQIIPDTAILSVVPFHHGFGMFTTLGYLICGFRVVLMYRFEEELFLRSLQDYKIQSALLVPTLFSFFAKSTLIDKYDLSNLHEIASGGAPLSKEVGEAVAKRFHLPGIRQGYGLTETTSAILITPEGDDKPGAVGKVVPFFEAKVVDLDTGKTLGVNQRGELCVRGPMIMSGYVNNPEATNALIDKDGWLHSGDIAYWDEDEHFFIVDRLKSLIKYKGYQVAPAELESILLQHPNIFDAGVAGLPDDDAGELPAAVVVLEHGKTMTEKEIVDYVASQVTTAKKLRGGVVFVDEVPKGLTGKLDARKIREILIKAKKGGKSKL
In general, inhibition refers to the relative decrease from the control value, in per cent. For the compound `Cc1nc2cc(NC(=O)Nc3cccc(F)c3)ccc2n1C`, the inhibition is 21.4% (active).
Turning to `COC(=O)c1sc(NC(=O)c2ccc(OC)cc2OC)nc1C`, the inhibition is 56.6% (active).
As for `CN(C)c1ccc(-n2cccc2/C=N/n2cnnc2)cc1`, the inhibition was -11.7%.
As for `COc1ccc(-c2nc(-c3ccccc3)no2)c(OC)c1`, the figure is 81.7% (active); as for `CCc1ccc(Nc2ncc3c(n2)CC(c2ccco2)CC3=O)cc1` (stereo not given), -15%.
Turning to `O=C(CN1C(=O)c2ccccc2S1(=O)=O)N1CCc2ccccc21`, the inhibition was -9.57%.
`O=C(Nc1ccc2c(c1)OCCO2)C1CCCN(c2ncccn2)C1` (stereo not given): the inhibition was 20.5% (active).
As to `Cc1cnc(NC(=O)c2ccccn2)s1`, the inhibition was 15.6% (active).
Turning to `COCc1cc(=O)[nH]c2cc(NC(=O)C(F)(F)F)c(C)cc12`, the inhibition is -7%.
As for `CN(c1ccc2nc3ccccc3c(=O)n2n1)C1CCCCC1`, the figure is 87.3% (active).
As to `O=C(Cn1c[n+](CC(=O)c2ccc([N+](=O)[O-])cc2)cn1)c1ccc([N+](=O)[O-])cc1`, the inhibition was -6.5% and -8.93%.
As for `COc1cc(CNC2CCCCC2)c(Br)cc1OC1CCCC1`, the figure is 1%; as for `Cc1ccc(-n2c(SCC(=O)Nc3ncc(Cl)cc3Cl)nc3ccccc32)cc1`, -5.93%; as for `CCCS(=O)(=O)N1CCCC(C(=O)NCCN2CCCCC2C)C1` (stereo not given), -4.93%.
As for `c1ccc(-c2noc(-c3cccs3)n2)nc1`, the figure is 27.4% (active).
Turning to `Cc1nnc(SCC(=O)N2c3ccccc3C(C)(c3ccc(Cl)cc3)CC2(C)C)s1` (stereo not given), the inhibition is -1.27%.
As for `Cc1ccc(Nc2nc(-c3ccc(O)cc3O)cs2)nc1`, the figure is -25.8%; as for `O=C(Nc1ccccc1)c1ccc2c(c1)OCCCO2`, 32.8% (active); as for `Cc1cccc(C(=O)OC(C)CN2CCN(C)CC2)c1` (stereo not given), -7.93%.
Regarding `Cc1sc2nc(CSCC(=O)Nc3c(Cl)cccc3Cl)[nH]c(=O)c2c1C`, the inhibition was -10.5%.
As for `Cc1ccc(-c2cn3cc(C)ccc3n2)cc1`, the figure is 87.3% (active); as for `CCN(CC)CCn1c(N)c(S(=O)(=O)c2ccccc2)c2nc3ccccc3nc21`, -7.93%; as for `COc1ccc(CNC(=O)/C(C#N)=C/c2cccc(OC)c2OC)cc1`, -0.6%.
As for `COc1cccc2c(C)c(C(=O)O)[nH]c12`, the figure is 30.6% (active).
With `Clc1cccc(N=C2NN=C(c3ccc4c(c3)OCCO4)CS2)c1`, the inhibition was 36.7% (active).
As for `CCOC(=O)N1CCN(Cc2nc3c(c(=O)n(C)c(=O)n3C)n2Cc2ccccc2)CC1`, the inhibition was -8.93%.
As for `O=C(CSC(=S)N1CCOCC1)c1ccccc1`, the figure is 34.5% (active).
As for `COC(=O)c1sc(NC(=O)c2csc3c2CCCC3)nc1C`, the figure is -24.8%; as for `Cc1ccc2nc(/C(C#N)=C\c3ccc(OC(=O)c4cccs4)cc3)[nH]c2c1`, -9.37%; as for `CCOc1ccc(C2NC(=S)NC3=C2CCc2ccccc23)cc1` (stereo not given), 27.2% (active).
As for `c1ccc(-c2ccc3c(c2)NC(C2Nc4cc(-c5ccccc5)ccc4O2)O3)cc1` (stereo not given), the figure is -6.37%; as for `Cc1nc(NC(=O)c2cccc(Cl)c2)sc1-c1csc(Nc2cccc(Cl)c2)n1`, -10.7%; as for `CCOc1ccc(OCc2ccc(C(=O)N(C)c3ccccc3)o2)cc1`, -13.3%.
Regarding `Clc1ccc2nc(CSc3ccccc3)cn2c1`, the inhibition is 53% (active).
For `Cc1cccc(CCNC(=O)Cn2ncc3c([nH]c4ccc(C)cc43)c2=O)c1`, the inhibition was -0.53%.
As for `Cc1ccc(Nc2nc(-c3sc(NC(=O)c4ccccc4)nc3C)cs2)cc1`, the figure is -23.6%; as for `COc1cc(NS(=O)(=O)c2ccc3ccccc3c2)c2ncccc2c1`, -7.83%; as for `COc1ccc(Nc2ncnc3ccc(Br)cc23)c(OC)c1`, 55.5% (active).
As for `CC(C)c1nc2ccc(C(=O)O)cc2[nH]1`, the figure is 31.5% (active); as for `O=C(Nc1cccnc1)c1noc2c1CCCCC2`, 38.6% (active).
As for `Cc1nc2ccc(C(=O)O)cc2[nH]1`, the figure is 4.87%; as for `CCc1nc(SCC(=O)Nc2ccccc2OC)n[nH]1`, 0.13%; as for `COc1ccc(-n2nnnc2-c2nc3ccccc3s2)cc1`, 52.3% (active).
Take `COc1ccc(C(=O)/C=C/Nc2ccccn2)cc1`: the inhibition was 90.9% (active).
As for `COc1ccc(-c2cn3ccc(C)cc3n2)cc1`, the figure is 69.7% (active); as for `CSCCC(C(=O)NC1=NCCS1)N1C(=O)c2ccccc2C1=O` (stereo not given), -8.47%; as for `O=C(O)c1ccc(N=NN2CCOCC2)cc1`, -12.9%.
For the compound `O=C(Nc1nc2ccccc2s1)c1ccc2c(c1)OCO2`, the inhibition is 56% (active).
As for `O=[N+]([O-])/C=C/c1ccc2c(ccn2Cc2ccccc2)c1`, the figure is 5.87%; as for `CCN(CCCNC(=O)c1ccc2c(c1)NC(=O)CN2C)c1cccc(C)c1`, -5.03%.
With `COc1ccc(C(=O)Nc2ccccc2C(=O)N/N=C/c2ccc(O)c(OC)c2)cc1`, the inhibition was 93.5% (active).
For the compound `O=C(Cc1ccccc1)N1CCN(S(=O)(=O)c2ccc([N+](=O)[O-])cc2)CC1`, the inhibition was -3.47%.
As for `COc1cc(SC)ccc1C(=O)Nc1nc(C)cs1`, the figure is 90.1% (active); as for `COc1ccc(C(=O)Nc2ccccc2C(=O)N/N=C/c2ccccc2OC)cc1`, 43.8% (active).
As for `O=c1oc(/C=C/c2ccccc2)nc2ccccc12`, the figure is -16.5%; as for `CN(CCO)c1ccc(/C=N/Nc2nncc3ccccc23)cc1`, 84.2% (active).
`CCOc1ccc(OCc2cccc(C(=O)N(CC)CC)c2)cc1`: the inhibition was 22.5% (active).
With `Cc1cccc(NC(=O)/C=C/c2ccc3c(c2)OCO3)n1`, the inhibition was 30.9% (active).
As for `CCOC(=O)CNC(=O)c1nn(-c2cccc(OC)c2)c(=O)c2ccccc12`, the inhibition is -3.73%.
As for `CCCCCc1ccc(-c2ccc(C(=O)O)cc2)nc1`, the figure is 57.8% (active); as for `c1c2c(cc3sc(N4CCCCC4)nc13)OCCO2`, 80% (active).
Turning to `O=C1CCC([N+](=O)[O-])C(c2ccccc2Br)N1` (stereo not given), the inhibition was -7.7%.
As for `O=C(Nc1ccccc1C(=O)O)c1ccc(N2C(=O)C3CC=CCC3C2=O)cc1` (stereo not given), the figure is -15.7%.
For `C/C(=N\NC(=S)NC1CCCCC1)c1ccc(C)o1`, the inhibition is -11.1%.
As for `Cc1csc(SCC(=O)Nc2sccc2C#N)n1`, the figure is 8.6%; as for `CCOc1c(Br)cc(/C=C2\C(=O)N(CCC#N)N=C2C)cc1OC`, 29.9% (active); as for `CCCCC(=O)Nc1nc(C)c(-c2csc(Nc3ccc(Cl)cc3)n2)s1`, -9.5%.
On to `COc1ccc(Cl)cc1NC(=O)Cn1nc(-c2ccc(C)cc2)n(C)c1=S`, for which the inhibition was -10.3%.
`CCOC(=O)C1=C(c2ccc(OC)cc2)C(=O)c2ccccc2C1=O`: the inhibition is -5.23%.
Take `CCc1ccc2oc(-c3ccc(N)cc3)nc2c1`: the inhibition was 51% (active).
Regarding `Clc1ccc(-c2cc(-c3ccccn3)on2)c(Cl)c1`, the inhibition is 81.9% (active).
As for `Cc1cc(C(=O)COC(=O)C2CC2)c(C)n1-c1ccc(F)cc1`, the figure is 88.4% (active); as for `COC(=O)C1[C@H]2SC(C)(C)C(C(=O)OC)N2C(=O)N1Cc1nc2ccccc2s1` (stereo not given in full), -10.3%.
As to `COc1ccc(/C=C/c2noc(-c3ccccc3OC(C)=O)n2)cc1`, the inhibition is -12.5%.
As for `CC(C)CNC(=O)CC(NCC(C)C)C(=O)O` (stereo not given), the inhibition was -6.07%.
For the compound `CCOc1ccc(N/C=C/C(=O)c2ccccc2)cc1`, the inhibition is 62.8% (active).
As for `Cc1ccsc1C(=O)OCC(=O)c1cc(C)n(CC2CCCO2)c1C` (stereo not given), the figure is 85.4% (active); as for `CCCCOCCCNC(=O)c1ccccc1OCC`, -6.47%.
For `COc1cc(C(=O)NN(CCC#N)C2=NS(=O)(=O)c3ccccc32)cc(OC)c1OC`, the inhibition is -6.77%.
As for `COc1cccc(/C=C/c2ccc3ccccc3n2)c1OC(C)=O`, the inhibition was -12.7%.
As for `COc1ccc(/C=N/Nc2ccccc2C(=O)O)cc1`, the figure is 23.4% (active).
As for `Cc1nn(CC(=O)Nc2ccc(F)cc2)c(=O)c2ccccc12`, the figure is -7.73%; as for `Cc1ccc2nc(-c3ccc(Br)cc3)cn2c1`, 81.5% (active); as for `N#C/C=C\Oc1ccc(Cl)cc1N`, -7.1%.
With `CC(C)(C)OC(=O)c1c(N)n(CCCN2CCCC2=O)c2nc3ccccc3nc12`, the inhibition is -7.33%.
Consider `Cc1ccc(C(=O)COC(=O)c2cccc(N3C(=O)c4c(C)nc5ccccc5c4C3=O)c2)cc1C`, for which the inhibition is -20.1%.
Take `CCCOc1ccc(C(=O)NCCc2ccccc2)cc1`: the inhibition is 44% (active).
For `O=C(OC1CCOC1=O)c1ccc(-c2nc3ccccc3s2)s1` (stereo not given), the inhibition is 65.2% (active).
For the compound `Cn1c(-c2ccco2)nc2cc3ccccc3cc21`, the inhibition is 51.4% (active).
As for `Cc1ccc(C(=O)O/N=C(\N)c2ccccn2)cc1Cl`, the figure is 79.1% (active).
As for `Nc1ccc(-c2nnc(-c3ccccc3)o2)cc1`, the figure is -10.8%; as for `CCS(=O)(=O)c1cc([N+](=O)[O-])c(Sc2ccccc2N)s1`, 46% (active); as for `CCOc1ccc(-c2nnc(-c3ccco3)o2)cc1`, 56.9% (active).
As for `C=CCN1CCN(C(=O)CCCc2ccccc2)CC1`, the figure is 37.2% (active); as for `CC(C)Nc1ccc(-n2nc3ccccc3[n+]2[O-])cc1`, 44% (active); as for `CCOC(=O)c1nc(C)n(-c2ccc(Cl)cc2Cl)n1`, -5.2%.
`Cc1ccc(C(=O)CSc2ccccc2C(=O)O)cc1`: the inhibition was -0.87%.
On to `CC(OC(=O)c1ccc2noc(-c3ccccc3)c2c1)C(N)=O` (stereo not given), for which the inhibition is -3.9%.
Take `CCCCNC(=O)Nc1c(C)cc(SC#N)cc1C`: the inhibition is -1.43%.
In the case of `Oc1c(C=Nc2cccc3nsnc23)ccc2ccccc12`, the inhibition was -18.8%.
